Several values for one entry are separate records, joined by “and”; a condition that tells them apart may be missing. Identical values can stand only once. Records with an inconclusive call do not appear. Where a structure was tested more than once in an assay, its records may differ in their call. Activity calls are given as the source filed them. How the source made its calls, unless noted: active means hit-call score of the fitted dose curve at least 0.9, where 1 is the maximum; inconclusive means response in the unintended direction; inactive means score below 0.9.
How the values were obtained:
[1] = molecular target: Voltage-dependent N-type calcium channel subunit alpha-1B (Rattus norvegicus) (UniProt Q02294); assay: NVS_IC_rCaChN: NovaScreen (NVS) Ion Channel Assay for rat Calcium Channel, Type N (CaChN) (AID 2283317)
[2] = molecular target: human Peripheral-type Benzodiazepine Receptor (PBR), TSPO (gene 706) (UniProt P30536); assay: NVS_MP_hPBR: NovaScreen (NVS) Membrane Protein Assay for human Peripheral-type Benzodiazepine Receptor (PBR) (AID 2283331);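 further: hits reduce radioligand binding relative to DMSO baseline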
Sequence of human Peripheral-type Benzodiazepine Receptor (PBR), TSPO (gene 706) (P30536 whole entry, looked up): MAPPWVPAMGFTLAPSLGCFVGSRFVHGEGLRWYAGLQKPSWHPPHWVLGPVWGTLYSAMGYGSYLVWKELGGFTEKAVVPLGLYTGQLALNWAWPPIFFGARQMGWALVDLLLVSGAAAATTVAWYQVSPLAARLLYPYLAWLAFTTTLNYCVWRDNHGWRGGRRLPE
Summary of the method: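 Human colonic cell membranes were incubated with test chemical for 1 hour; radioligand binding was measured by filter-based scintillation counting. Primary screen ran in duplicate at 25 uM, with actives followed in concentration series; loss of signal versus DMSO baseline.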

[3] = NVS_IC_rCaDHPRCh_L: NovaScreen (NVS) Ion Channel Assay for rat Calcium Channel, Type L, Dihydropyridine Site (CaDHPRCh_L) (AID 2283320)
Summary of the method: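 Radioligand binding to dihydropyridine site on rat cortical membranes, filter-based scintillation counting, 1 h after dosing. Screened in duplicate at 25 uM; actives rerun in concentration-response up to 50 uM. Loss of signal versus DMSO baseline.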

[4] = molecular target: bovine Gamma-Aminobutyric Acid Type A Receptor BDZ, alpha 5 site (GABARa5), GABRA5 (gene 523515) (UniProt Q08E50); assay: NVS_LGIC_bGABARa5: NovaScreen (NVS) Ligand-Gated Ion Channel Assay for bovine Gamma-Aminobutyric Acid Type A Receptor BDZ, alpha 5 site (GABARa5) (AID 2283323)
Sequence of bovine Gamma-Aminobutyric Acid Type A Receptor BDZ, alpha 5 site (GABARa5), GABRA5 (gene 523515) (Q08E50 whole entry, looked up): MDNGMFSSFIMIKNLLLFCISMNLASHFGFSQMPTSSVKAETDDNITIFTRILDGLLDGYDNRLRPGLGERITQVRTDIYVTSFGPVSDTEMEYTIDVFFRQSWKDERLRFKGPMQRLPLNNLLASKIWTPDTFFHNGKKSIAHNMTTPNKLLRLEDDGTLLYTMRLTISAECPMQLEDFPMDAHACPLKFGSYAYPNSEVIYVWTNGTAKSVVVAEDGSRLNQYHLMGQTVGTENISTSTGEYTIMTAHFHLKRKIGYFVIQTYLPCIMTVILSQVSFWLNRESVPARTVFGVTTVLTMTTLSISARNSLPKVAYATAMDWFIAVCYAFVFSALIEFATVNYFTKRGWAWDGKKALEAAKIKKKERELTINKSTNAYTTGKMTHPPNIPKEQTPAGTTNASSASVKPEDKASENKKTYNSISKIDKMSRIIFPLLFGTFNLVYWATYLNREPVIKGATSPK
Summary of the method: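 Radioligand competitive displacement binding on bovine hippocampal membranes, read 1 hr after dosing by filter-based scintillation counting. Primary screen at 25 uM in duplicate; actives (e.g. ≥30% inhibition) then run in concentration-response up to 50 uM.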

[5] = molecular target: rat Peripheral-type Benzodiazepine Receptor (PBR), Tspo (gene 24230) (UniProt P16257); assay: NVS_MP_rPBR: NovaScreen (NVS) Membrane Protein Assay for rat Peripheral-type Benzodiazepine Receptor (PBR) (AID 2283335)
Sequence of rat Peripheral-type Benzodiazepine Receptor (PBR), Tspo (gene 24230) (P16257 whole entry, looked up): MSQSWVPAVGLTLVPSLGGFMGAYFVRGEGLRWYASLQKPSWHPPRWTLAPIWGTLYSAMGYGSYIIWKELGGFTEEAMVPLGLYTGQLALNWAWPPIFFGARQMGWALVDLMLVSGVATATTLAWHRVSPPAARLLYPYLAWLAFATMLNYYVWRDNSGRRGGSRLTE
Summary of the method: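 Radioligand displacement, rat kidney membrane prep, 1 h exposure, filter-based scintillation read; DMSO baseline, loss-of-signal scored. Primary screen at 25 uM in duplicate, actives followed up in concentration series.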

[6] = molecular target: rat Vasopressin 1 Receptor (V1), Avpr1a (gene 25107) (UniProt P30560); assay: NVS_GPCR_rV1: NovaScreen (NVS) G Protein-Coupled Receptor Assay for rat Vasopressin 1 Receptor (V1) (AID 2283316)
Sequence of rat Vasopressin 1 Receptor (V1), Avpr1a (gene 25107) (P30560 whole entry, looked up): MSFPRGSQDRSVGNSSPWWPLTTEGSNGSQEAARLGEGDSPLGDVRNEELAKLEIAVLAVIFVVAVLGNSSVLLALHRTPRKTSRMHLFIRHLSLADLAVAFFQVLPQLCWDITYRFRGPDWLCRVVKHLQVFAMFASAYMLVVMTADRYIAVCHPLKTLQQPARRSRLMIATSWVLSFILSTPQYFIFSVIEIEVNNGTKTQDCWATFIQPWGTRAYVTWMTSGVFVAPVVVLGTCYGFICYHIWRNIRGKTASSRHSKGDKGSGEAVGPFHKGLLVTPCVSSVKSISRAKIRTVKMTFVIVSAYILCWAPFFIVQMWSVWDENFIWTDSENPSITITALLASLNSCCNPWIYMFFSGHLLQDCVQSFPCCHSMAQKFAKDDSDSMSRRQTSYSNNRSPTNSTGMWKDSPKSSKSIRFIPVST
Summary of the method: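 Radioligand binding on rat liver membranes, 1.5 h incubation, filter-based scintillation counting. Single 25 uM screen in duplicate; chemicals meeting threshold (e.g. 30% inhibition) run in concentration-response up to 50 uM.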

[7] = molecular target: rat Opioid Receptor, Non-selective Binding, Oprm1 (gene 25601) (UniProt P33535); assay: NVS_GPCR_rOpiate_NonSelective: NovaScreen (NVS) G Protein-Coupled Receptor Assay for rat Opioid Receptor, Non-selective Binding (AID 2283318)
Sequence of rat Opioid Receptor, Non-selective Binding, Oprm1 (gene 25601) (P33535 whole entry, looked up): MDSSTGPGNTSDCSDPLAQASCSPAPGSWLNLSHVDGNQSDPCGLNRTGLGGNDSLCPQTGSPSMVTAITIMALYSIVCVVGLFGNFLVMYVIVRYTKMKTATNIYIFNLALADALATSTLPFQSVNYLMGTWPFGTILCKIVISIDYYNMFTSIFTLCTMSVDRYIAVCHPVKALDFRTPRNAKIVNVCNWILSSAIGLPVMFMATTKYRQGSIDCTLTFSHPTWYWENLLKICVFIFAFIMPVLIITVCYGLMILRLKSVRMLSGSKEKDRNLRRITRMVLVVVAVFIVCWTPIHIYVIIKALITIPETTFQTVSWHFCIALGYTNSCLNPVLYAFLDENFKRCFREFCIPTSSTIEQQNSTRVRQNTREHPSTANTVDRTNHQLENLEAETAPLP
Summary of the method: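 Rat forebrain membranes, cell-free radioligand binding with filter-based scintillation counting, read 1.5 h after dosing. Primary screen in duplicate at 25 uM; actives retested in concentration series. Loss of signal versus DMSO baseline scored.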

[8] = molecular target: Sodium channel protein type 1 subunit alpha (Rattus norvegicus) (UniProt P04774); assay: NVS_IC_rNaCh_site2: NovaScreen (NVS) Ion Channel Assay for rat Sodium Channel, Site 2 (NaCh) (AID 2283322);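 further: hit means loss of radioligand binding signal relative to DMSO so AC50 marks displacement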
Summary of the method: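 Membranes: rat forebrain. Format: competitive radioligand displacement, filter separation, scintillation readout, 1 h exposure. Primary screen in duplicate at 25 uM; actives retested in concentration series.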

[9] = molecular target: rat Glutamate, NMDA Agonist Site (GluNMDA), Grin1 (gene 24408) (UniProt P35439); assay: NVS_LGIC_rGluNMDA_Agonist: NovaScreen (NVS) Ligand-Gated Ion Channel Assay for rat Glutamate, NMDA Agonist Site (GluNMDA) (AID 2283327)
Summary of the method: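 Rat forebrain membranes, radioligand binding in the agonist-site protocol; 1 h after dosing; filter-based scintillation counting. Single-concentration duplicate screen at 25 uM, then concentration-response up to 50 uM for actives; gain-of-signal vs DMSO.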

[10] = molecular target: human Androgen Receptor (AR), AR (gene 367) (UniProt P10275); assay: NVS_NR_hAR: NovaScreen (NVS) Nuclear Receptor Binding Assay for human Androgen Receptor (AR) (AID 2283332)
Sequence of human Androgen Receptor (AR), AR (gene 367) (P10275 whole entry, looked up): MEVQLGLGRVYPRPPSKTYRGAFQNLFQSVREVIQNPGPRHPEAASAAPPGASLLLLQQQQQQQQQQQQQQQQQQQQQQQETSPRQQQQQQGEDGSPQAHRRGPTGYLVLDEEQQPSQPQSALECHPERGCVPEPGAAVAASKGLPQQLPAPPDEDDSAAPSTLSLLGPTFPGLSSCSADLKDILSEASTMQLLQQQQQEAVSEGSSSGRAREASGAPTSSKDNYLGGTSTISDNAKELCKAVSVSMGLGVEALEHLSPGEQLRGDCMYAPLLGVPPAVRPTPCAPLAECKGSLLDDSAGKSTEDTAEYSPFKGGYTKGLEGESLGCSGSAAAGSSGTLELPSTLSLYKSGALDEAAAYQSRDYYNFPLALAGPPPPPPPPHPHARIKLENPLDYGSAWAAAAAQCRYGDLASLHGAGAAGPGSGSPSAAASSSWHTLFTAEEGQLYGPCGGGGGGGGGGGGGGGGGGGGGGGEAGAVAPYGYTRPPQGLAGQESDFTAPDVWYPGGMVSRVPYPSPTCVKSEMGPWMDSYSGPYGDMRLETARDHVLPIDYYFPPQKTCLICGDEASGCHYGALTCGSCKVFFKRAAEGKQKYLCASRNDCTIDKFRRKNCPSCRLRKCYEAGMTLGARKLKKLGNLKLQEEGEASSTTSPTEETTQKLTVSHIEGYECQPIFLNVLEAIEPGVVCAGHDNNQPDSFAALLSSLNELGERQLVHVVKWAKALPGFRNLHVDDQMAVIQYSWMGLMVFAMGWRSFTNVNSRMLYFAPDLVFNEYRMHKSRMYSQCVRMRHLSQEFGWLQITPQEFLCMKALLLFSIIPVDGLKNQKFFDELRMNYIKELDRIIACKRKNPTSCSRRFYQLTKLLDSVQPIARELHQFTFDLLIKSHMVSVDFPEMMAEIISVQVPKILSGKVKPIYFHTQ
Summary of the method: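 Actives from a duplicate 25 uM single-point screen went on to concentration series. Read-out after 20 h was scintillation counting of displaced radioligand in LnCAP extract, with DMSO as baseline.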

[11] = molecular target: Glutamate receptor ionotropic, kainate 1 (Rattus norvegicus) (UniProt P22756); assay: NVS_IC_rKAR: NovaScreen (NVS) Ion Channel Assay for rat Kainic Acid Receptors (KAR) (AID 2283334; active means hit-call score of the fitted dose curve at least 0.9, where 1 is the maximum; inactive means score below 0.9)
Summary of the method: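 Radioligand displacement binding using rat forebrain membranes, 1 h incubation, filter-based scintillation counting. Screened in duplicate at 25 uM, with actives retested in concentration-response up to 50 uM; fitted against DMSO.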

[12] = molecular target: rat Glutamate, AMPA Site (AMPA), Gria1 (gene 50592) (UniProt P19490); assay: NVS_LGIC_rAMPA: NovaScreen (NVS) Ligand-Gated Ion Channel Assay for rat Glutamate, AMPA Site (AMPA) (AID 2283324)
Summary of the method: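 Rat forebrain membranes; radioligand binding read 1 h after dosing by filtration and scintillation counting. Duplicate single-point screen at 25 uM, then concentration-response to 50 uM for threshold hits (e.g. 30% inhibition); loss of signal vs DMSO.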

[13] = molecular target: Voltage-gated inwardly rectifying potassium channel KCNH2 (Homo sapiens) (UniProt Q12809); assay: NVS_IC_hKhERGCh: NovaScreen (NVS) Ion Channel Assay for human Potassium Channel ERG (KhERGCh) (AID 2283333)
Sequence of Voltage-gated inwardly rectifying potassium channel KCNH2 (Homo sapiens) (Q12809 whole entry, looked up): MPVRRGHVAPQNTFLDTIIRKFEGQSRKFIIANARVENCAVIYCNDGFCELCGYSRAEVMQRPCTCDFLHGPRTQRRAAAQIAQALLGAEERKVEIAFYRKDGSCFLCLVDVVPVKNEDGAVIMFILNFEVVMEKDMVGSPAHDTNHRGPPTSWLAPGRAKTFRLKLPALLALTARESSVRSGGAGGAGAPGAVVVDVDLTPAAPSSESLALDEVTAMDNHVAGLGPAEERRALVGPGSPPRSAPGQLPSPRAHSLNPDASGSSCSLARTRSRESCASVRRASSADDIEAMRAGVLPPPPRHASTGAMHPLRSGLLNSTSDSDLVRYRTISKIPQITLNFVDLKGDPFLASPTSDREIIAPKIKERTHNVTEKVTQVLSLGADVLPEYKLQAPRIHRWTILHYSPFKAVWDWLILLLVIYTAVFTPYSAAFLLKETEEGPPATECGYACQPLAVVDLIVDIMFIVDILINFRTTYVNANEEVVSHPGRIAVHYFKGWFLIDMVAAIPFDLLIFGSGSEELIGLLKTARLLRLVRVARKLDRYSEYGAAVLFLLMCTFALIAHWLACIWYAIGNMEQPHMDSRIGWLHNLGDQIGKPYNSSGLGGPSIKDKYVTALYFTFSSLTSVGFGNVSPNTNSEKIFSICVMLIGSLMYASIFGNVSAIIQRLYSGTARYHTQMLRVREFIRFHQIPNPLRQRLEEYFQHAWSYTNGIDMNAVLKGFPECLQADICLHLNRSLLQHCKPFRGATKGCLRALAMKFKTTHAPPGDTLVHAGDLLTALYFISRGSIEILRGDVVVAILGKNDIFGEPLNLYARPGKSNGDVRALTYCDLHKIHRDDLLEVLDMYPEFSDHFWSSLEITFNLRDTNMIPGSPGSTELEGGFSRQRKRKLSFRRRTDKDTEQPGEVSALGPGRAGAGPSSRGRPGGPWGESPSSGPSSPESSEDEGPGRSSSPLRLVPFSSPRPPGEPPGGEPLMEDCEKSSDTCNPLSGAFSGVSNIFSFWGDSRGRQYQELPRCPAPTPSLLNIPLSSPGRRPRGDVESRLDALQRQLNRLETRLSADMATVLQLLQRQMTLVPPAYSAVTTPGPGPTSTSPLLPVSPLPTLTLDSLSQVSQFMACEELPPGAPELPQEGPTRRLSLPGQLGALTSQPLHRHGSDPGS
Summary of the method: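 Cell-free radioligand competition binding on hERG protein extracted from CHO cells, read by filter-based scintillation counting 0.75 h after dosing. Primary screen at 25 uM in duplicate, actives followed in concentration series. Signal loss fitted versus DMSO.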

[14] = molecular target: rat Neonicotinoid receptor (NNR), Chrna7 (gene 25302) (UniProt Q05941); assay: NVS_LGIC_rNNR_BungSens: NovaScreen (NVS) Ligand-Gated Ion Channel Assay for rat Neonicotinoid receptor (NNR) (AID 2283315)
Sequence of rat Neonicotinoid receptor (NNR), Chrna7 (gene 25302) (Q05941 whole entry, looked up): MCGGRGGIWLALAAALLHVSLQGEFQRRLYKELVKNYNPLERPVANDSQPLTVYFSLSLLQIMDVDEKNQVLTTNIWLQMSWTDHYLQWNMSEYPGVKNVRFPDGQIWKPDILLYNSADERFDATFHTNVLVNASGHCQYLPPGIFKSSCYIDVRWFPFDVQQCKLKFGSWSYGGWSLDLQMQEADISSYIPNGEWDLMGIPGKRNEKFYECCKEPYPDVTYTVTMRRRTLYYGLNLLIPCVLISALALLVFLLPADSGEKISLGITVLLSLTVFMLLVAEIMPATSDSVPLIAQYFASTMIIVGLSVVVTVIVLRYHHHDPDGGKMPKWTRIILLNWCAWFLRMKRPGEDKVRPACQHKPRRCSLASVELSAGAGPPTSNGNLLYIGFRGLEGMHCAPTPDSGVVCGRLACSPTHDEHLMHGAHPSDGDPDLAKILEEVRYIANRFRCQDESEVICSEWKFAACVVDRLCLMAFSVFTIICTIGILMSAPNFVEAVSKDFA
Summary of the method: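 Radioligand displacement binding on rat cortical membranes, 2.5 h incubation, filtration and scintillation counting. Loss of specific binding fitted relative to DMSO.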

[15] = system: NCBI gene 24521; assay: NVS_IC_rKATPCh: NovaScreen (NVS) Ion Channel Assay for rat Potassium Channel, ATP-Sensitive (KATPCh) (AID 2283319)
Summary of the method: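 Rat cortical membranes; radioligand binding at ATP-sensitive K channel site, filter-based scintillation counting 2 h after dosing. Single-point duplicate screen at 25 uM, hits rerun in concentration-response up to 50 uM; loss of signal versus DMSO.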

[16] = molecular target: bovine Gamma-Aminobutyric Acid Type A Receptor BDZ, alpha 1 site (GABARa1), GABRA1 (gene 780973) (UniProt P08219); assay: NVS_LGIC_bGABARa1: NovaScreen (NVS) Ligand-Gated Ion Channel Assay for bovine Gamma-Aminobutyric Acid Type A Receptor BDZ, alpha 1 site (GABARa1) (AID 2283321)
Sequence of bovine Gamma-Aminobutyric Acid Type A Receptor BDZ, alpha 1 site (GABARa1), GABRA1 (gene 780973) (P08219 whole entry, looked up): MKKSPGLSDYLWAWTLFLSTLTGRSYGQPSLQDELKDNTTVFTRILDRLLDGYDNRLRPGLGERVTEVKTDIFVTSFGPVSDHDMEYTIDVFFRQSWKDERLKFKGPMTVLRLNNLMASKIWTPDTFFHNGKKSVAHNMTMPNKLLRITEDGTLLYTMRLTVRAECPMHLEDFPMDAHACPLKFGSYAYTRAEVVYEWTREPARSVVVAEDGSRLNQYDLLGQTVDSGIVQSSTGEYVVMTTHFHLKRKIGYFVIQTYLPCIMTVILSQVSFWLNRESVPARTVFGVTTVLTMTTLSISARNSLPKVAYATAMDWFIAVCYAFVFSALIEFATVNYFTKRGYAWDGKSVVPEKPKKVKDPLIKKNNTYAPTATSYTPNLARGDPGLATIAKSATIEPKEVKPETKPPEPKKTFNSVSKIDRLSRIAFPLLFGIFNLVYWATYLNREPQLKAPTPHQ
Summary of the method: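 Radioligand competition binding on bovine cortical membranes, 0.75 h, filter-based scintillation counting. Primary single concentration 25 uM in duplicate; actives rerun in concentration-response to 50 uM max. Loss of signal fitted versus DMSO.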

In the case of COP(=O)(OC)OC=C(Cl)Cl, the outcome [1] was “inactive” and the outcome [2] was “inactive”.
With CC[C@H](C)[C@H]1O[C@]2(C=C[C@@H]1C)C[C@@H]1C[C@@H](C/C=C(\C)[C@@H](O[C@H]3C[C@H](OC)[C@@H](O[C@H]4C[C@H](OC)[C@@H](O)[C@H](C)O4)[C@H](C)O3)[C@@H](C)/C=C/C=C3\CO[C@@H]4[C@H](O)C(C)=C[C@@H](C(=O)O1)[C@]34O)O2 (tested in a mixture with another compound) the AC50 [3] was 4.89 µM (active), the AC50 [4] was 8.26 µM (active) and the AC50 [2] was 0.363 µM (active). For the same molecule, the outcome [5] was “inactive”.
In the case of Oc1ccc(Cl)cc1Cc1ccccc1, the AC50 [6] was 7.33 µM (active), the outcome [6] was “inactive” and the outcome [7] was “inactive”. The AC50 [3] was 30.2 µM (active) [middle of 7 runs], the AC50 [8] was 10.9 µM (active) and the outcome [8] was “inactive”. The outcome [9] was “inactive”, the AC50 [2] was 17.1 µM (active) [middle of 7 runs] and the AC50 [10] was 7.84 µM (active) [middle of 6 runs]. For the same molecule, the outcome [11] was “inactive”, the AC50 [5] was 11 µM (active) and 9.89 µM (active) and 8.7 µM (active) and the outcome [5] was “inactive”.
In the case of O=S(=O)(O)C(F)(F)C(F)(F)C(F)(F)C(F)(F)C(F)(F)C(F)(F)C(F)(F)C(F)(F)F, the outcome [3] was “inactive”, the outcome [8] was “inactive” and the outcome [9] was “inactive”. The outcome [5] was “inactive”.
In the case of Cc1cc(C)nc(NC(=O)NS(=O)(=O)c2ccccc2C(=O)OC2COC2)n1, the outcome [12] was “inactive” and the outcome [13] was “inactive”.
For CCOC1Oc2ccc(OS(C)(=O)=O)cc2C1(C)C (configuration not stated), the outcome [14] was “inactive” and the outcome [15] was “inactive”.
With COP(=S)(OC)Oc1ccc(SC)c(C)c1 the outcome [14] was “inactive”, the AC50 [2] was 17.4 µM (active) and the AC50 [5] was 4.64 µM (active).
In the case of COP(=S)(OC)Oc1ccc([N+](=O)[O-])cc1, the outcome [14] was “inactive”, the outcome [16] was “inactive” and the AC50 [2] was 19.5 µM (active). The AC50 [5] was 15.7 µM (active).
In the case of O=C(NC(=O)c1c(F)cccc1F)Nc1ccc(OC(F)(F)C(F)OC(F)(F)F)c(Cl)c1 (configuration not stated), the outcome [4] was “inactive”.
For CNC(=O)/C=C(\C)OP(=O)(OC)OC, the outcome [4] was “inactive”.
With CC(C)(C)C(O)/C(=C\c1ccc(Cl)cc1Cl)n1cncn1 (configuration not stated) the outcome [1] was “inactive” and the outcome [7] was “inactive”.
